The target in experiment [1] is Bromodomain-containing protein 4 (Homo sapiens) (UniProt O60885). Conditions: Compound concentration 20.0 uM, Protein concentration 2.0 uM, Result type QC Liability.
Experiment [2] has as its target T1, Transcription intermediary factor 1-alpha (Homo sapiens) (UniProt O15164).
T1 sequence (whole entry): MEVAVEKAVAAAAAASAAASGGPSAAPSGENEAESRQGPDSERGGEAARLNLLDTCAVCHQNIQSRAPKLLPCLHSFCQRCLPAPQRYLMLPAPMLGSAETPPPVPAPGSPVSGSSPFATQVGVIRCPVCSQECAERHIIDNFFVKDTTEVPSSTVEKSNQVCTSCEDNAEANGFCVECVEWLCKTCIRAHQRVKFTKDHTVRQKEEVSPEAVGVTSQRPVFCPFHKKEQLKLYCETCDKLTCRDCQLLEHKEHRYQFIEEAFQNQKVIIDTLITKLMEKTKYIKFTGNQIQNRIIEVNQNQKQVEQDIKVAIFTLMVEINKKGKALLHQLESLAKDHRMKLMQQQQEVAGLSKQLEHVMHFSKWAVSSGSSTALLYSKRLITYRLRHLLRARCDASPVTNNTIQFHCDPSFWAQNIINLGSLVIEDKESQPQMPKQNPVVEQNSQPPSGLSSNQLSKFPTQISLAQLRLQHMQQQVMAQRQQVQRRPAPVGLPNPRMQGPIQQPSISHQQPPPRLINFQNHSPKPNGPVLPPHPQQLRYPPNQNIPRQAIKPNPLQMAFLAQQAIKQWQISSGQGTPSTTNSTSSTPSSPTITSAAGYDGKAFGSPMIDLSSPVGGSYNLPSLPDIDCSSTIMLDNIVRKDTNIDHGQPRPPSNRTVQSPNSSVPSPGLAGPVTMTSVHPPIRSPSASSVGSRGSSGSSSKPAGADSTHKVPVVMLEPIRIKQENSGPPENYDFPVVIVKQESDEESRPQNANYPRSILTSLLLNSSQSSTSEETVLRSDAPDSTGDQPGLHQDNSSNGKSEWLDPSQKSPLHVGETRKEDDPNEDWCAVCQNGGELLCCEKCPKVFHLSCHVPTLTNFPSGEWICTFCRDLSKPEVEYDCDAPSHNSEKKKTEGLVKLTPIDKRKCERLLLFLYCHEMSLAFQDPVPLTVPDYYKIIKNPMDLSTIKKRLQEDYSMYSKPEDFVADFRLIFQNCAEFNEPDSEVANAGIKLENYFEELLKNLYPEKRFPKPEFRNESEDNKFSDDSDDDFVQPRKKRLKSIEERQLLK
Conditions: Compound concentration 20.0 uM, Protein concentration 2.0 uM, Result type QC Liability.

The values that follow come from ChEMBL document CHEMBL5308504, “Tm Shift (DSF) assay results for EUbOPEN Chemogenomics Library” (2023).

Each structure is given as a SMILES string. Values joined by “and” are separate entries in the source; they are usually repeats but may differ in a detail not shown here. Equal values may be shown once.

A word on the ΔTm: it is the change in melting temperature against a reference sample.

`C[C@@H]1CN(CC(=O)N2CC(C)(C)c3nc(CO)c(Cc4ccc(F)cc4)cc32)[C@@H](CN2CCOC[C@H]2C)CN1`: the ΔTm in experiment [1] was -1.96 °C; in experiment [2] it was -0.43 °C.
As to `Cn1c(C2(NC(=O)c3ccc4c(C5CCCC5)c(-c5ncc(Br)cn5)n(C)c4c3)CCC2)nc2ccc(/C=C/C(=O)O)cc21`, the ΔTm in experiment [1] is 0 °C and -4.93 °C; in experiment [2] it was 0.68 °C and -0.65 °C.
In the case of `COc1ccc(-c2csc(NC(=O)[C@H]3CCCCN3S(=O)(=O)c3ccc(C)cc3)n2)cc1`, the ΔTm in experiment [1] is 3.35 °C; in experiment [2] it was -0.04 °C.
Turning to `COCCc1ccc(-c2c(C)nc3c(N4CCOCC4)ccnn23)cn1`, the values for the ΔTm in experiment [1] and in experiment [2] were -1.01 °C and -1.13 °C, respectively.
The corresponding values for `CN[C@@H](C)C(=O)N[C@H](C(=O)N1CCC[C@H]1C(=O)N[C@H]1c2ccccc2C[C@H]1OCC#CC#CCO[C@@H]1Cc2ccccc2[C@@H]1NC(=O)[C@@H]1CCCN1C(=O)[C@@H](NC(=O)[C@H](C)NC)C1CCCCC1)C1CCCCC1` are -4.51 °C and -2.69 °C.
Consider `CN(C)[C@H]1C[C@H](n2cnc(-c3ccc(F)cn3)c2-c2ccnc3[nH]ccc23)C1`, for which the values for the ΔTm in experiment [1] and in experiment [2] were -2.13 °C and -2.35 °C, respectively.
As to `CC(C)S(=O)(=O)c1ccccc1Nc1nc(N[C@@H]2CCCN(CCCCCCCNC(=O)COc3cccc4c3C(=O)N(C3CCC(=O)NC3=O)C4=O)C2)ncc1Cl` (stereo partly specified), the ΔTm came out at 1.89 °C in experiment [1] and 0 °C in experiment [2].
The corresponding values for `CN1C(=O)c2ccccc2N(C)c2nc(Nc3cnn(C4CCNCC4)c3)ncc21` are 3.95 °C and -1.94 °C.
The corresponding values for `CSc1nc2c(c(=O)n(C)c(=O)n2C)n1C` are -3.81 °C and -0.92 °C.
The like results for `CCn1c(-c2nonc2N)nc2cncc(C(=O)N3CC[C@H](N)C3)c21` were, in that order, -0.13 °C and -1.91 °C.
In the case of `Cc1nc2cccnc2n2c(-c3cc([C@@]4(O)CCCOC4)ccc3Cl)nnc12`, the values for the ΔTm in experiment [1] and in experiment [2] were -1.99 °C and 0.37 °C, respectively.
For the compound `Cn1nc(-c2ccc(C(N)=O)cc2)c2ccccc2c1=O`, the ΔTm in experiment [1] came to 0.79 °C; in experiment [2], 0.31 °C.
The corresponding values for `O=C(Nc1cc2cc[nH]c(=O)c2cc1Cl)[C@H]1CNC[C@@H]1c1cccnc1` are -1.63 °C and -2.69 °C.
The corresponding values for `CN1CCN(c2ccc(Nc3ncc4cc5n(c4n3)C3(CCCCC3)CNC5=O)nc2)CC1` are -0.66 °C and -0.72 °C.
The corresponding values for `O=C(Cc1ccccc1[N+](=O)[O-])Nc1ccc(-c2ccc(C(O)(C(F)(F)F)C(F)(F)F)cc2F)cc1` are -0.72 °C and 0.45 °C.
As for `CNS(=O)(=O)c1ccc(N(C)C)c(Nc2ncnc3cc(OC)c(OC)cc23)c1`, the ΔTm in experiment [1] is -3.63 °C; in experiment [2] it was -2.8 °C.
The corresponding values for `Cc1ncsc1-c1ccc(CNC(=O)[C@@H]2C[C@@H](O)CN2C(=O)[C@@H](NC(=O)CCCCNC(=O)c2ccc(-c3ccc(N4CCN(C)CC4)c(NC(=O)c4c[nH]c(=O)cc4C(F)(F)F)c3)cc2)C(C)(C)C)cc1` are -6.12 °C and -1.25 °C.
The corresponding values for `CN[C@@H]1CC[C@@H](c2ccc(Cl)c(Cl)c2)c2ccccc21` are -1.03 °C and -3.59 °C.
The like results for `O=C(CCSCc1ccco1)NNC(=O)N1Cc2ccccc2Oc2ccc(Cl)cc21` were, in that order, -3.5 °C and -1.32 °C.
On to `Nc1nccc(-c2c(-c3ccc(F)cc3)ncn2C2CCCCC2)n1`, for which the figures for the ΔTm in experiment [1] and in experiment [2] were 0.24 °C and -0.83 °C, respectively.
For the compound `CC1=C(C(=O)OCCO)[C@@H](c2ccc(C#N)cc2)NC(=O)N1c1cccc(C(F)(F)F)c1`, the ΔTm in experiment [1] is 0.01 °C; in experiment [2], 0.4 °C.
The like results for `CC[C@H](Nc1c(C#N)c(-c2ccc(-c3cccc(C)c3F)cc2)nc2cnccc12)C(=O)O` were, in that order, -2.07 °C and -1.52 °C.
The corresponding values for `Cc1nc(Nc2cnn(C3CCNCC3)c2)nc2c1N(C)C(=O)c1cc3ccccc3cc1N2C` are -2.15 °C and -2.83 °C.
As for `COCCOCn1c(S(C)(=O)=O)nc2c1c(=O)n(C)c(=O)n2C`, the ΔTm was -12.2 °C in experiment [1] and 0.18 °C in experiment [2].
The corresponding values for `O=C(Nc1snnc1C(=O)Nc1ccc(N2CCCC2)cc1)c1cncc(C(F)(F)F)c1` are -0.7 °C and -1.14 °C.
The corresponding values for `CN1C(=O)c2c(nn(Cc3ccc(-c4cccc(F)n4)cc3)c2Nc2ccccc2)N2C1=N[C@@H]1CCC[C@@H]12` are 1.34 °C and 0.8 °C.
The corresponding values for `O[C@]1(C(F)(F)F)CCCC[C@H]1Nc1ccc(F)cc1` are -1.92 °C and -2.51 °C.
As to `CC[C@H](CC(=O)O)n1c(=O)c2ncccc2n(Cc2cn(C)c3cc(C)cc(C)c23)c1=O`, the ΔTm in experiment [1] is -1.38 °C and -3.06 °C; in experiment [2], 0.26 °C and -1.81 °C.
For the compound `Fc1ccc(-c2nc(-c3c(F)cccc3F)[nH]c2-c2ccncc2)cc1`, the ΔTm in experiment [1] is 0.95 °C; in experiment [2], -2.15 °C.
The corresponding values for `COCc1c(-c2cc3cc(C)cc(OC)c3s2)c2c(N)ncnn2c1CN[C@@H]1CCNC1=O` are 1.53 °C and 0.22 °C.
As to `COc1cccc(CNc2ccc(S(=O)(=O)Nc3nc4ccccc4s3)cc2)c1O`, the figures for the ΔTm in experiment [1] and in experiment [2] were 0.58 °C and 0.53 °C, respectively.
Regarding `N=C(N)Nc1cc(C2CCNCC2)cc(C(F)(F)F)c1`, the ΔTm is -0.1 °C in experiment [1] and 0.35 °C in experiment [2].
Turning to `COc1cc2ncnc(Nc3ccc(F)c(Cl)c3)c2cc1OCCN(C)C[C@H](C)O`, the ΔTm is -3.09 °C in experiment [1] and -1.09 °C in experiment [2].
